Screens as filed in PubChem BioAssay.
Hits are enriched below; roughly 9.3% of the tested compounds scored in any of these assays.
FLuc counter = inhibits or activates purified firefly luciferase, miR-21 counter-screen | purified FLuc, Km substrates, luminescence inhibition | Potency, µM (highest dose often 57.5 µM), inactives show at the top dose activity change, negative = inhibition, hits mostly inhibitors | hit rate 6.9% among 360,000 | AID 588342;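 further: plate controls were vehicle for no effect and reference inhibitor for full effect; nearly all actives have a fitted effect of over 55% in size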
Target sequence (P08659 whole entry, looked up): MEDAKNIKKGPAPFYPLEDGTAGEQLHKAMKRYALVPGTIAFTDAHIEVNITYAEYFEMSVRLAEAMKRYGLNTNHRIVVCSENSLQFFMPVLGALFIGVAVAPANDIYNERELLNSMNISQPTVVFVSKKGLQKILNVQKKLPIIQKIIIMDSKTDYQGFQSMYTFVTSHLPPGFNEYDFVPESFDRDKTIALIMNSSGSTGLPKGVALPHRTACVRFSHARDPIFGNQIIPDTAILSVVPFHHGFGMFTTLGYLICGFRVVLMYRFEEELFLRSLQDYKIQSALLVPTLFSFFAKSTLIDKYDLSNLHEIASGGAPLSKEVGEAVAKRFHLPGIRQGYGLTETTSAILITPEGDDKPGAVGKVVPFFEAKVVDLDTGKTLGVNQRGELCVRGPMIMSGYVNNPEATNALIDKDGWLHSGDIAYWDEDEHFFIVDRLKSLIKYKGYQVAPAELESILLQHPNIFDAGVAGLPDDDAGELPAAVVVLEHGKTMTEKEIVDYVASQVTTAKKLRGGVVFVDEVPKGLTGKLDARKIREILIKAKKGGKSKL
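Purified P. pyralis luciferase (10nM final) with 10uM D-luciferin and 10uM ATP (Km levels) in 50mM Tris acetate pH 7.5, 10mM Mg acetate, 0.01% Tween-20, 0.05% BSA; qHTS 6-point titration, ~60 µM downward; luminescence read.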
ELG1 DNA repair = inhibitors of ELG1-dependent DNA repair in HEK293T cells; HEK293T ELG1-luciferase reporter, luminescence, 16 h; DNA damage induced by 5-fluorouridine; Potency, µM (top dose mostly 46.1 µM), inactives show at the highest dose activity change, negative = inhibition, most hits filed as inhibitors; hit rate 2.3% among 330,000; AID 504467; further: on the % scale 0 is the no-effect control and ±100 the full control effect; nearly all actives have a fitted effect of over 55% in size
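5-Fluorouridine DNA damage + compound/DMSO, 2,000 cells/well, 16 h, 37 °C/5% CO2. ONE-Glo, 30 min RT, luminescence. Readout = decrease in reporter signal.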
Rab9 prom act = activators of Rab9 promoter. Huh7 Rab9 promoter-luciferase reporter, luminescence, 24 h. Potency, µM (highest dose often 9.22 µM), inactives show top-dose activation, negative = inhibition, actives largely listed as activators. hit rate 2.8% among 320,000. AID 485297; further: % of control where 0% means no effect; nearly all actives have a fitted effect of over 60% in size
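Luciferase signal after 10 min detection reagent at ambient indicates Rab9 promoter upregulation; stably transfected Huh7 cells were treated 24 h with compound in DMSO at 37 °C, 5% CO2.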
SMN2 splice up = enhancers of SMN2 splice variant expression | HEK293 SMN2-luciferase splicing reporter, luminescence, 30-36 h | Potency, µM (doses to about 46.1 µM), inactives show top-dose activity change, positive = activation, hits mostly activators | hit rate 2.8% among 210,000; further: % of control where 0% means no effect; nearly all actives have a fitted effect of over 55% in size
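qHTS luciferase splicing reporter: luminescence rises when SMN2 exon 7 is included in transfected HEK293 cells. Compound exposure lasted 30-36 h at 37C, with 4.5 mM final sodium butyrate as control, followed by a ONE-Glo read.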
NPC1 prom act = NPC1 promoter activation; Huh7 NPC1 promoter luciferase reporter, 24 h; Potency, µM (highest dose often 9.22 µM), without a hit: at the highest dose activation, actives largely listed as activators; hit rate 2.4% among 320,000; further: % of control where 0% means no effect; nearly all actives have a fitted effect of over 60% in size
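Huh7 cells stably carrying NPC1 promoter–luciferase, plated in Opti-MEM with 10% FBS for 2 h, were exposed to compound in DMSO for 24 h at 37 °C; luciferase reagent was added for 10 min and luminescence read.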
ELG1 genotoxic = inducers of genotoxicity in HEK293T ELG1-luciferase cells; HEK293T ELG1-luciferase reporter, luminescence, 16 h; Potency, µM (doses to about 46 µM), inactives show at the highest dose activity change, positive = activation, most hits filed as activators; hit rate 1.3% among 330,000; AID 504466; further: % of control where 0% means no effect; nearly all actives have a fitted effect of over 60% in size
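Screening used a luciferase reporter fused to human ELG1 in HEK293T cells. Luminescence was read on a CCD plate imager after 16 hr exposure and 30 min ONE-Glo incubation.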
Numbers without * were called inactive; u = inconclusive; x = not tested or not shown; [ ] = remark or other dose. The call rests on the fitted dose curve; in most records, active means well fitted curve in the direction sought with a large enough effect; inconclusive means small, poorly fitted or top-dose-only effect, or another doubt; inactive means no such curve, though single readings can be large; an effect the other way counts as inactive or inconclusive. Potency means the concentration at half of the fitted maximal effect.

SMILES | FLuc counter | ELG1 DNA repair | Rab9 prom act | SMN2 splice up | NPC1 prom act | ELG1 genotoxic
Cc1cccc(Nc2nnc(SCC(=O)c3ccc(O)cc3O)s2)c1 | 9.5µM* | 1% | 5% | x | -2% | u
CC(C)(C)[C@H]1COC(=O)[C@H](NC(=O)OCC2c3ccccc3-c3ccccc32)C/C=C\C[C@@H](CC(=O)N(CCO)Cc2ccccc2)C(=O)N1 | x | 10µM* | x | x | x | -12%
CC(C)n1cc(/C=N/Nc2ccc(C(=O)O)cc2)c2ccccc21 | 6µM* | u | 6% | x | 12% | u
Cc1ccc(OCc2ccc(C(=O)Nc3nccs3)o2)cc1 | 17µM* | u | 16% | 10% | 26% | 3%
C=CCCC(=O)Nc1nc(C)c(-c2csc(Nc3ccc(Cl)cc3Cl)n2)s1 | 27µM* | -29% | -7% | -18% | 1% | -5%
CCN(CC)S(=O)(=O)c1ccc(N(C)Cc2cccnc2)nc1 | -2% | -2% | 4% | -25% | 6% | 2%
Cc1noc(C)c1COc1cccc(C(=O)Nc2ccccc2)c1 | x | 3% | -3% | x | 1% | 4%
O=C(/C=C/C=C/c1ccc2c(c1)OCO2)N1CCCCC1 | 8.5µM* | u | 2.5µM* | 14µM* | 2.5µM* | 12µM*
CCN(C(=O)CSc1nnc(C2CC2)n1-c1ccccc1)C1CCS(=O)(=O)C1 (configuration not stated) | x | 19% | -1% | x | -1% | 1%
CN(C)C(=O)CCc1ccc2c3c([nH]c2c1)[C@]1(C)[C@@H](C(=O)N2CCCCC2)C[C@H](CC(=O)NCC24CC5CC(CC(C5)C2)C4)C(=O)N1CC3 | x | u | x | x | x | -3%
CC(C)c1ccc(NC(=O)Cn2c(=O)n(CCc3ccccc3)c(=O)c3ccccc32)cc1 | 0% | x | x | 9% | x | x
COc1ccc(OC)c(S(=O)(=O)N2CCCC(C(=O)N3CCOCC3)C2)c1 (configuration not stated) | 0% | 5% | 13% | x | -3% | 0%
CCOc1ccc(-c2nc(CSCC(=O)N3CCN(C(=O)c4ccco4)CC3)c(C)o2)cc1 | 19µM* | -14% | 21% | -26% | 30% | -1%
COC(=O)c1sc2nc(C)cc(C)c2c1N | u | u | 17% | x | 0% | 7%
COC(=O)c1ccccc1NC(=O)c1cnn2c(C(F)F)cc(C3CC3)nc12 | -1% | u | -5% | 7% | -1% | -35%
Cc1ccc(SCCC(=O)N2CCCC2)cc1 | -14% | u | 25% | -12% | 25% | 15µM*
Nc1ccc(N=Nc2ccccc2)c2ccccc12 | 17µM* | 15% | 2% | x | u | 0%
Cc1ccc(NC(=O)/C(C#N)=C/c2ccc(C)o2)cc1 | 1.9µM* | x | x | 7.1µM* | x | x
CCOC(=O)c1ccccc1-c1cn2cc(Cl)ccc2n1 | 15µM* | u | 8% | 6% | -2% | 10%
CCC(=O)Nc1cccc(-c2nnc(-c3cccc(NC(=O)CC)c3)o2)c1 | u | u | -3% | -19% | 1% | -6%
CCN(c1ccccc1)S(=O)(=O)c1ccc2ccccc2c1 | -3% | -2% | -1%[1.84 µM] | x | -5% | -6%
COc1ccccc1CC(=O)NCc1csc(-c2cccs2)n1 | 17µM* | u | u | x | u | 16%
CC1=NN(c2ccccc2)C(=O)/C1=C\c1cn(C)c2ccccc12 | 9.5µM* | u | 2% | -3% | -17% | 2%
Cc1cc(C)c2c(N)c(C(=O)Nc3ncc(C)s3)sc2n1 | 0.095µM* | u | u | -56% | -10% | u
O=C(CCNS(=O)(=O)c1ccccc1C(F)(F)F)NC1CCCCCC1 | 4% | -5% | 1% | x | -2% | 0%
SMILES | FLuc counter | ELG1 DNA repair | Rab9 prom act | SMN2 splice up | NPC1 prom act | ELG1 genotoxic
O=C(O)CCSC1CC(=O)N(c2ccccc2)C1=O (configuration not stated) | -2% | 1% | 3% | x | 1% | 1%
CN[C@@H]1[C@H](O)[C@H](NC)[C@H]2O[C@@]3(O)C(=O)C[C@@H](C)O[C@H]3O[C@@H]2[C@H]1O | 2% | 16% | -3% | 6% | -1% | 0%
CC1=C(C(=O)Nc2ccc(C)cc2C)C(C(C)C)n2nc(SCc3ccccc3Cl)nc2N1 (configuration not stated) | 0% | x | x | -9% | x | x
Cc1ccc(C(=O)CC2(O)C(=O)N(Cc3ccccc3)c3ccccc32)o1 (configuration not stated) | 7% | -4% | -2% | 11µM* | -2% | 0%
COc1ccc(-n2nc(C(=O)NCC(=O)Nc3ccc(F)cc3)c3ccccc3c2=O)cc1 | 0% | u | -7% | x | -1% | -13%
c1ccc2c(c1)CCN(c1nc3cc4c(cc3s1)OCCO4)C2 | 0.11µM* | u | u | x | u | u
COc1ccc2oc(=O)c(-c3nc4ccccc4o3)cc2c1 | 5.4µM* | u | u | u | u | u
CCc1cccc(-n2nnc(-c3nc(-c4ccccc4Cl)no3)c2N)c1 | -3% | x | x | x | x | x
NC(=O)CSc1nc(N)c2c3c(sc2n1)CCCCC3 | 8.5µM* | u | 20% | 5% | 20% | u
CC(=O)Nc1ccc(N=Nc2c(C)[nH]n(C(N)=S)c2=O)cc1 | 15µM* | u | u | 43% | 29% | u
O=C(NC12CC3CC(CC(C3)C1)C2)c1ccc(-c2ccc(Br)cc2)o1 | 4.8µM* | u | u | 16µM* | u | u
Cc1cccc(NC(=O)c2cc(NC(=O)c3ccco3)ccc2Cl)n1 | u | 12µM* | -5% | -16% | -1% | -11%
O=C(O)c1ccc(N/N=C/c2cccc3cccnc23)cc1 | 0.76µM* | u | 0.28µM* | x | 0.32µM* | u
Cn1ncc(Cl)c1C(=O)Nc1ccc2c(c1)OCO2 | -10% | 27% | 18% | x | 17% | 13%
CC(OCC(O)CN(C)Cc1nc2ccccc2c(=O)[nH]1)c1ccc(Cl)cc1 (configuration not stated) | -5% | u | -12% | -16% | -3% | -11%
O=C(NCCNC(=O)c1ccccc1F)c1ccccn1 | 2% | 19% | 0% | x | 0% | 0%
COc1ccc(-c2nnc(SCC(=O)c3cccs3)o2)cc1 | 2.4µM* | u | 2.2µM* | 16% | 3.5µM* | 10µM*
Cc1ccc(C)c(N2CCN(S(=O)(=O)c3cnc(N)nc3)CC2)c1 | -5% | x | x | x | x | x
